Source: PubChem BioAssay (NCI)
This is part of a sample that, as a whole, favours compounds with a hit. Of some 83,000 tested, about 20% had one in any assay.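 Growth was measured after 48 h exposure to one concentration of compound in 96-well plates. Values under 10 count as active.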 Calls of active or inactive are those of the source.

Assays:
Experiment in all cases: NCI-60 one-dose screen, 48 h (100 = growth as untreated, 0 = no growth, -100 = all killed)
Settings in all cases: 10 µM unless noted
[1] = test system: NCI-H23 lung
[2] = test system: NCI-H226 lung
[3] = test system: NCI-H322M lung
[4] = test system: HOP-62 NSCLC
[5] = test system: NCI-H460 lung
[6] = test system: HOP-92 NSCLC
[7] = test system: NCI-H522 lung
[8] = test system: A549/ATCC NSCLC
[9] = test system: COLO 205 colon
[10] = test system: DU-145 prostate
[11] = test system: K-562 leukemia
[12] = test system: MALME-3M melanoma
[13] = test system: MDA-MB-231 breast
[14] = test system: RXF 393 renal
[15] = test system: SF-268 CNS
[16] = test system: SF-295 CNS
[17] = test system: SF-539 CNS
[18] = test system: UACC-257 melanoma
[19] = test system: M14 melanoma

Measured: growth

O=C(CNCCN1CCOCC1)N1c2cccc3cccc(c23)N(C(=O)CNCCN2CCOCC2)C1c1cn(-c2ccccc2)nc1-c1cccc([N+](=O)[O-])c1
inactive: [1] 95.8% | [2] 81.4% | [3] 97.6% | [4] 89.7% | [5] 96% | [6] 53.2% | [7] 75.3% | [8] 82.3% | [9] 52.8% | [10] 87.8% | [13] 54.4% | [14] 47.9% | [15] 69.6% | [16] 100% | [17] 63.3% | [18] 90.3%
active: [11] -21.4% | [12] -87.3% | [19] -16.1%

Oc1c(Cl)cc(Cl)c(Cl)c1CNCCNCc1c(O)c(Cl)cc(Cl)c1Cl
active: [17] -9.34% | [18] 4.63%
inactive: [1] 24.7% | [2] 56.2% | [3] 21.8% | [4] 25% | [5] 13% | [6] 27.8% | [7] 14.9% | [8] 13.4% | [9] 13.3% | [10] 45.9% | [11] 10.3% | [12] 13.4% | [13] 35.5% | [14] 28.2% | [15] 25% | [16] 18.3% | [19] 20.3%

COc1ccc(CCn2cncc2-c2c[nH]c3ccccc23)cc1
inactive: [1] 82% | [2] 81.3% | [3] 92.8% | [4] 72.8% | [5] 92.5% | [6] 60.7% | [7] 83.7% | [8] 99.2% | [9] 96.9% | [10] 102% | [11] 87% | [12] 90.8% | [13] 74.5% | [14] 87.8% | [15] 80.9% | [16] 74.1% | [17] 93.4% | [18] 102% | [19] 92.6%

N#C/C(=C\c1ccc([N+](=O)[O-])s1)c1nc2cc(Cl)ccc2s1
inactive: [3] 99.3% | [4] 12.6% | [8] 25.1% | [10] 57.4% | [15] 27.9% | [16] 91.7% | [18] 55.6%
active: [1] 2.73% | [2] -74.1% | [5] 6.38% | [6] -37.8% | [7] -35.9% | [9] -26.6% | [11] 1.75% | [12] -57.1% | [13] -47.2% | [14] 6.88% | [17] -35% | [19] -78.1%

N#CC1C(C#N)C(C(=O)c2ccc(Br)cc2)N2c3ccccc3C=CC12 (configuration not stated)
active: [9] 3.37%
inactive: [1] 79.2% | [2] 64.7% | [3] 93.4% | [4] 75.1% | [5] 96.2% | [6] 55.5% | [7] 78.6% | [8] 65.8% | [10] 91.9% | [11] 24.4% | [12] 67.3% | [13] 57.6% | [14] 74.5% | [15] 78.5% | [16] 89.1% | [17] 89.3% | [18] 98.9% | [19] 75.3%

N#C/C(=C\c1ccccn1)c1nc2cc(Cl)ccc2s1
inactive: [1] 72.1% | [2] 67.9% | [3] 87.1% | [4] 63.5% | [5] 92% | [6] 55.8% | [7] 63.4% | [8] 78.1% | [9] 101% | [10] 92.8% | [11] 48.3% | [12] 87.5% | [13] 61.3% | [14] 60.3% | [15] 68.8% | [16] 94.4% | [17] 63.1% | [18] 91.8% | [19] 89.9%

COc1ccc(OC)c(CCn2cncc2-c2c[nH]c3ccccc23)c1
inactive: [1] 55.6% | [2] 68.3% | [3] 82.8% | [4] 74.3% | [5] 92% | [6] 46.7% | [7] 71% | [8] 90.8% | [9] 90.1% | [10] 88.4% | [11] 42.4% | [12] 74.5% | [13] 72.2% | [14] 74.4% | [15] 71.1% | [16] 71.6% | [17] 88.5% | [18] 80.8% | [19] 73.3%

CCN(CC)CCOc1ccc(NC(=O)C(C(C)C)N2C(=O)/C(=C/c3ccc(Br)cc3)SC2=S)cc1 (configuration not stated)
inactive: [1] 94.6% | [2] 90% | [3] 99.8% | [4] 104% | [5] 16.2% | [6] 78.8% | [7] 96.3% | [8] 16.6% | [9] 92.1% | [10] 73% | [13] 50.7% | [14] 71.6% | [15] 76.6% | [16] 101% | [17] 88.2% | [18] 93.5% | [19] 75.8%
active: [11] -64.8% | [12] -34.4%
